# Data taken from article PMC4336329 (PLoS ONE, 2015).
# About 14,000 (4.5%) of roughly 310,000 compounds showed an effect of 50% or more. The effect is printed as a negative number. The entries come from a sample that favours strong results as a whole.
# Biological target: human ether-à-go-go-related gene (hERG) potassium channel (human, UniProt Q12809)
# Test: primary screen, population patch clamp on CHO cells stably expressing hERG; higher = less effect of the substance
# 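Further: peak tail current of the secondary pulse compared with the same well before compound.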
# human ether-à-go-go-related gene (hERG) potassium channel, sequence (Q12809 whole entry, looked up): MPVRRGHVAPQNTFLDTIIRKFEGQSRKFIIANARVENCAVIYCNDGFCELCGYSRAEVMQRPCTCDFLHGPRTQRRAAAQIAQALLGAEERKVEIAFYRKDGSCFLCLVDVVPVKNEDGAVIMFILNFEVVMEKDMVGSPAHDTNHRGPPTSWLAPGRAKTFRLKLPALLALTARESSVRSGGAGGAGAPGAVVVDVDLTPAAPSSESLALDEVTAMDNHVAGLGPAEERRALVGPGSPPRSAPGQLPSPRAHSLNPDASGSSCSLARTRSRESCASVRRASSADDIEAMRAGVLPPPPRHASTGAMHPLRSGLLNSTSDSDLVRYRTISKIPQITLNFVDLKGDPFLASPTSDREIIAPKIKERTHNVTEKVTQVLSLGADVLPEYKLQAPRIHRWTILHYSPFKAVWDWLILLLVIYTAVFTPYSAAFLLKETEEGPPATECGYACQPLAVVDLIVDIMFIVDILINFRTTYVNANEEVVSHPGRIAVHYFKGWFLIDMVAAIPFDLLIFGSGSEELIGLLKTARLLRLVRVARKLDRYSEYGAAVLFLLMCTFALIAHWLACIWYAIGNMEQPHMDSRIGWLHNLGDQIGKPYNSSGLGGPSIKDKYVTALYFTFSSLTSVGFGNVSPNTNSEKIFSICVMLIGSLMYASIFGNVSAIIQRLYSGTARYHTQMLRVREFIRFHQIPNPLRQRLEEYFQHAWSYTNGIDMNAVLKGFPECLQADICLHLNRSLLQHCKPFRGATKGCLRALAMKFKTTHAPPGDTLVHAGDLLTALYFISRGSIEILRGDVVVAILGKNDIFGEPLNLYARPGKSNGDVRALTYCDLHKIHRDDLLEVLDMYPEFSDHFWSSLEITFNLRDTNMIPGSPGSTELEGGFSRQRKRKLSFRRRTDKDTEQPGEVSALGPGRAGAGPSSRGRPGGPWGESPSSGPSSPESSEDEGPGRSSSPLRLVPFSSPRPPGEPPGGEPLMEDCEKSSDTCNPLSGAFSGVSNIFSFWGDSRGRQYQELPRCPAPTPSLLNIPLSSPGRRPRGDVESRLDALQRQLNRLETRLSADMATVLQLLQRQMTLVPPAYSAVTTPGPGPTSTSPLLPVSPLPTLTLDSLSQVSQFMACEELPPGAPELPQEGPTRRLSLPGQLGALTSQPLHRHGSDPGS
row,SMILES,"hERG current change (%, negative = inhibition) at 10uM"
1,COc1ccc(CNC(=O)c2ccc(CS(=O)Cc3ccc(Cl)cc3)o2)cc1 (centres unmarked),-84.6%
2,CCOc1ccc(Oc2ccc(C(F)(F)F)cc2NC(=O)C2=COCCO2)cc1,13.6%
3,COc1cc(/C=C(/C(=O)c2cccs2)c2nc3ccccc3[nH]2)cc(OC)c1O,-56.1%
4,Cc1ccccc1NC(=O)NC1(C(=O)N2CCCC2)CCCCC1,9.33%
5,COc1ccc(/C=N/NC(=O)CSc2ccccn2)cc1OC,2.42%
6,S=C(NCCCN1CCOCC1)N1CCN(c2cccc(Cl)c2)CC1,-40.2%
7,CC1CC(C)CN(C(=O)c2ccccc2Nc2ccc(SC(F)F)cc2)C1 (centres unmarked),0.904%
8,CCOC(=O)c1c(C)[nH]c(C2=NNC(=NC3CC3)SC2)c1C,-30.1%
9,COc1cc(/C=N/N2CCCCC2)cc([N+](=O)[O-])c1O,20.8%
10,CC(Oc1ccc(Br)cc1)C(=O)NC1CCCCCC1 (centres unmarked),-12.4%
11,COc1cccc(C(=O)Nc2nc3ccccc3s2)c1,4.88%
12,CS(=O)(=O)c1ccc(N2CCOCC2)c(S(C)(=O)=O)c1,-5.39%
13,C[C@@H]1CN=C2N(CCNC(=O)CCC3CCCCC3)[C@H](Cc3ccc(O)cc3)CN21,-0.311%
14,CCOC(=O)CSc1nc2ccccc2c(=O)n1CC1CCCO1 (centres unmarked),-6.58%
15,CCC(C)(C)NC(=O)c1cc(S(=O)(=O)N2CCCCC2)ccc1N1CCOCC1,-13.4%
16,CCN(CC)CCCN(C(=O)c1cccs1)c1nc(-c2ccc(OC)cc2)cs1,-83.3%
17,OCCC1CN(Cc2cccc(OC3CCCC3)c2)CCN1Cc1ccsc1 (centres unmarked),-70%
18,CC1(C)CNC(=O)CC(C)(C)N1,4.53%
19,O=C(CN1CCOCC1)Nc1c(Cl)cc(Cl)cc1Cl,-2.17%
20,CCOCCCN(C(=O)c1snc(C(N)=O)c1N)C(C(=O)NC1CCCC1)c1ccc(F)cc1 (centres unmarked),-12%
21,O=C(CSc1nc(-c2ccccc2F)nc2nc[nH]c12)Nc1c(Cl)cc(Cl)cc1Cl,-6.09%
22,CCCCn1c(NCc2ccc(N(C)C)cc2)nc2ccccc21,-43.7%

row,SMILES,"hERG current change (%, negative = inhibition) at 10uM"
1,CCN(C(=O)COC(=O)c1cc(Cl)ccc1OC)c1c(N)n(Cc2ccccc2)c(=O)[nH]c1=O,4.46%
2,CCOC(=O)CNC(=O)c1cnc(Nc2ccccc2OC)c2ccccc12,5.33%
3,CC(=NCCCn1ccnc1)c1c(O)n(-c2ccccc2)c(=O)[nH]c1=O,5.91%
4,CC(=O)N1CCC(N(CCCOC(C)C)S(=O)(=O)c2ccc([N+](=O)[O-])cc2)CC1,-35.3%
5,CC(=O)NN1C(=O)c2ccccc2NC1c1ccc([N+](=O)[O-])o1 (centres unmarked),8.22%
6,O=C(O)c1cc(-n2[nH]c(=O)c3ccccc3c2=O)ccc1Cl,21.3%
7,Cc1cccn2c(=O)c(/C=C(\C#N)C(=O)NCc3ccco3)c(N3CCOCC3)nc12,-50.9%
8,CCOc1ccc(OCCC(=O)N2CCN(S(=O)(=O)c3cccc(F)c3)CC2)cc1,-62.4%
9,O=C(NCCN1CCN(Cc2ccc([N+](=O)[O-])cc2)CC1)C(=O)Nc1ccccc1,-64.3%
10,Cc1cc(C)n2nc(CC(=O)NCc3ccc(F)cc3)nc2n1,-0.0725%
11,CCn1ncc(CN2CCN(Cc3cccc(OC)c3)C(CCO)C2)c1C (centres unmarked),7.07%
12,O=C(CCNS(=O)(=O)c1ccccc1)OCC(=O)c1ccc(Cl)cc1,-30%
13,COc1ccc(C)cc1S(=O)(=O)N1CCN(S(=O)(=O)c2cc(C)ccc2OC)CC1,-1.43%
14,CCOC(=O)C1CCN(C(=O)c2ccc(N3CCOCC3)c([N+](=O)[O-])c2)CC1,-41.8%
15,NN/C(=C\[N+](=O)[O-])Nc1ccc(Cl)cc1,13.6%
16,CC1CC(C)CN(c2ccc(-n3cnnn3)cc2[N+](=O)[O-])C1 (centres unmarked),-18.4%
17,CCCN(CCC)CC(O)Cn1cc(/C=C/C(=O)c2cccs2)c2ccccc21 (centres unmarked),-30.7%
18,Cc1c(NC(=O)COc2cccc(Cl)c2Cl)c(=O)n(-c2ccccc2)n1C,-71.4%
19,CSc1ccc(NC(=O)N2CCC(C(=O)c3ccc(F)cc3)CC2)cc1,-40.9%
20,CCC(CC)C(=O)OCC(=O)Nc1cccc(S(=O)(=O)N(C)c2ccccc2)c1,14.3%
21,Cc1cc(C)cc(OCC(=O)O/N=C(\N)Cc2ccc([N+](=O)[O-])cc2)c1,-2.56%
22,CC1CCN(CCCCOc2ccc(C(=O)c3ccccc3)cc2)CC1.O=C(O)C(=O)O,-77%
